Bioassay records deposited in PubChem BioAssay by National Center for Advancing Translational Sciences (NCATS).
An excerpt weighted towards active compounds, which were near 2.4% of everything screened.
Imprint erasure – inducers of genomic imprint erasure in mouse ES cells. Potency, µM (titrated, usually from 60.7 µM), most hits filed as activators. 0.02% of 110,000 active. mouse ES Peg3-LacZ reporter, beta-gal luminescence, 40 h
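Gelatin-coated wells received 300 freshly trypsinized female ES cells with a Peg3LacZ-Neo reporter on the maternal allele, then incubated 40 hours at 37C. BetaGlo was added for 5 minutes at room temperature before a single luminescence read.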
IkB signaling – IkB pathway inhibition in ABC-DLBCL cells | ABC-DLBCL IkBa-CBG/CBR dual luciferase ratio, 4 h; response scale: scaled: untreated 0%, proteasome inhibitor 100% | Potency, µM (top dose mostly 57.1 µM) | 0.04% of 110,000 active | AID 445; active = well fitted curve in the direction sought with a large enough effect in the signal ratio, not every such curve was filed as active; inconclusive = small, poorly fitted or top-dose-only effect, or a change in a side signal; the % refers to the signal ratio;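 note: the direction sought is a rising ratio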
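In this assay, an IκBα–CBG68 fusion accumulates when IKK-driven degradation is blocked; native CBR normalizes for cell number. OCI-Ly3 cells were treated 4 h with compound and doxycycline, then green and red light read after Chroma-Glo addition.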
p53ts 32C tox – p53ts cell cytotoxicity, permissive temperature; H1299-p53A138V at 32C, ATP luminescence viability, 24 h; Potency, µM (top dose mostly 46.1 µM), hits mostly cytotoxic; 0.93% of 130,000 active; AID 924; note: nearly all actives have a fitted effect of over 55% in size
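Viability by ATPlite luminescence after 24 h compound treatment (up to 46 uM) at the permissive 32C. Cells are H1299 carrying p53 A138V. Scale runs from DMSO basal to 100 uM tamoxifen as full kill; AC50 from Hill fits.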
p53ts 39C tox – p53ts cell cytotoxicity, nonpermissive temperature. H1299-p53A138V viability at 39C, ATP luminescence, 24 h. Potency, µM (series often up to 46.1 µM), usual class: cytotoxic. 1.5% of 130,000 active; note: nearly all actives have a fitted effect of over 55% in size
FLuc inh – firefly luciferase inhibition. Potency, µM (top dose mostly 57.1 µM), actives largely listed as inhibitors. 2.2% of 72,000 active. P08659. purified firefly luciferase, luminescence, 8 min; note: nearly all actives have a fitted effect of over 40% in size
Target sequence (P08659 whole entry, looked up): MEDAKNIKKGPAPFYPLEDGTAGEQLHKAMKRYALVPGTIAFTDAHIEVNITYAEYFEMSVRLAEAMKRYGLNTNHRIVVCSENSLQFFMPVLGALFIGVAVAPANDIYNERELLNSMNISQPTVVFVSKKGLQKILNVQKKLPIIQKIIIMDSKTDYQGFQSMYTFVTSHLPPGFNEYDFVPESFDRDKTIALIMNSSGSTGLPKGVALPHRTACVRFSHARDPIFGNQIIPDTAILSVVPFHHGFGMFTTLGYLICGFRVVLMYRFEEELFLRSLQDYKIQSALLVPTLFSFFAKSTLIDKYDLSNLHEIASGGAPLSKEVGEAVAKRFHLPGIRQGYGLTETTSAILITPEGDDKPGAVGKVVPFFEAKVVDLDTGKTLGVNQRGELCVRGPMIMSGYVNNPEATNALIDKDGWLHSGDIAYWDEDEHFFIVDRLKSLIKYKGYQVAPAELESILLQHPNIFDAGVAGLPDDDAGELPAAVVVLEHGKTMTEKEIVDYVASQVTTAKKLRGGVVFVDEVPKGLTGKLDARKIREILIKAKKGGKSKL
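Here, luciferase activity is measured as luminescence following an 8 min room-temperature reaction at 10 uM ATP, pH 7.2. Every library sample is titrated.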
Of the large screens only hits and unclear results are named; the others gave an inactive call. Unless noted, calls come from the whole dose curve; as a rule, active = well fitted curve in the direction sought with a large enough effect; inconclusive = small, poorly fitted or top-dose-only effect, or another doubt; inactive = no such curve, though single readings can be large; an effect the other way counts as inactive or inconclusive.

Fc1ccccc1-c1nc(-c2ccccc2)no1	FLuc inh 6.3µM
COc1ccc(CNC(=O)Nc2ccc(OC)cc2)cc1	none
Cc1cc2oc3c(c(=O)c2cc1C)C(c1ccc(C(C)C)cc1)N(c1nc(C)c(C)s1)C3=O (stereo not given)	none (no result: FLuc inh)
Cc1csc(NC(=O)c2cc3c(s2)CCC3)n1	p53ts 32C tox inconclusive, p53ts 39C tox inconclusive, FLuc inh 2.51µM
Cc1ccc(C(=O)N(Cc2ccc(N(C)C)cc2)CC2CCCO2)cc1 (stereo not given)	IkB signaling inconclusive (no result: FLuc inh)
COc1ccc(OC(=O)c2cc3ccccc3o2)cc1	FLuc inh 7.9µM (no result: Imprint erasure, IkB signaling, p53ts 32C tox, p53ts 39C tox)
O=[N+]([O-])c1cc(-c2nc(-c3ccccc3)no2)ccc1NC1CCCCC1	IkB signaling inconclusive (no result: FLuc inh)
Cc1ccc(NC(=O)c2ccc(NC(=O)N3CCSc4ncccc43)cc2)c(Cl)c1	p53ts 32C tox 10µM, p53ts 39C tox inconclusive (no result: FLuc inh)
O=C(O)[C@H]1C[C@H](C(=O)O)N1	none (no result: Imprint erasure)
COc1cccc(C(=O)Nc2ccc(N(C)C)cc2)c1OC	IkB signaling inconclusive, p53ts 32C tox inconclusive, p53ts 39C tox inconclusive, FLuc inh 16µM
Cc1ccc(-c2cnc(-c3ccncc3)o2)cc1	p53ts 32C tox inconclusive, p53ts 39C tox inconclusive, FLuc inh 12.6µM
COc1ccccc1-n1c(/C=C/c2c(C)n(C)c3ccccc23)nc2ccccc2c1=O	none (no result: FLuc inh)
N#CC1=C(N)Nc2nc3ccccc3n2C1c1ccc(F)cc1 (stereo not given)	none (no result: Imprint erasure, IkB signaling, p53ts 32C tox, FLuc inh)
COc1ccc(CCNC(=O)C2CCCN(c3nc4c(C)cc(C)cc4s3)C2)cc1OC (stereo not given)	IkB signaling inconclusive (no result: FLuc inh)
Cc1ccc(CSc2nc3cccnc3n2Cc2ccc(C(=O)NCc3ccco3)cc2)cc1	p53ts 32C tox 5.6µM (no result: Imprint erasure, IkB signaling, p53ts 39C tox, FLuc inh)
CCCN(CCC)CCNC(=O)c1cc2c(-c3ccc(Cl)cc3)nn(C)c2s1	IkB signaling inconclusive, p53ts 39C tox 13µM (no result: FLuc inh)
COc1ccc(OC)c(NC(=O)c2cc3ccccc3o2)c1	none
Cc1ccc(Nc2nc3c(c(=O)[nH]2)CCCC3)cc1	none (no result: Imprint erasure, IkB signaling, FLuc inh)
CCC(C)c1ccc(NC(=O)c2cccnc2)cc1 (stereo not given)	p53ts 32C tox inconclusive, FLuc inh 25µM
Cc1oc2ccc(O)c(CN(C)Cc3ccccc3)c2c1C(=O)Nc1cccc(C(F)(F)F)c1	IkB signaling inconclusive, p53ts 32C tox 14µM, p53ts 39C tox 20µM (no result: FLuc inh)
CCOC(=O)c1ccc(NC(=O)CSc2nccn2Cc2ccc(OC)cc2)cc1	none (no result: FLuc inh)
O=C(CSc1cccc2cccnc12)N1CCCC1	IkB signaling 3.98µM
O=C(Nc1cc(Cl)cc(Cl)c1)c1ccc(F)c(S(=O)(=O)NC2CCCC2)c1	p53ts 32C tox inconclusive, p53ts 39C tox 12.6µM (no result: FLuc inh)
COc1ccc2c(c1)c1c(c(=O)n(-c3cc(Cl)ccc3C)c(=O)n1Cc1ccc(F)cc1)n2C	none (no result: FLuc inh)
COc1ccc2c(CNCCc3ccc(SC)cc3)c(C(=O)O)n(Cc3ccc(F)cc3)c2c1	IkB signaling inconclusive, p53ts 39C tox inconclusive (no result: FLuc inh)
Cc1ccc(/C=c2\sc3nc(-c4cccnc4)nn3c2=O)cc1	FLuc inh 7.9µM
COc1ccc(-c2nc3ccccc3s2)cc1NC(=O)COc1ccc(C)cc1	Imprint erasure inconclusive (no result: FLuc inh)
Cc1ccc(C(=O)[C@@H]2[C@@H]3[C@@H](C(=O)[C@@H]4OC[C@H]3O4)[C@@H]3C=Cc4ccccc4N23)cc1	none (no result: Imprint erasure, p53ts 32C tox, p53ts 39C tox)
CCOC(=O)CSc1nnc(-c2ccc(Cl)cc2Cl)o1	FLuc inh 13µM (no result: Imprint erasure)
Cn1c(NCc2ccccc2Cl)nc2ccccc21	p53ts 32C tox inconclusive, p53ts 39C tox inconclusive, FLuc inh 13µM
COc1ccc(C(=O)c2c[nH]c3ccccc23)cc1	p53ts 32C tox 7.9µM, p53ts 39C tox 10µM, FLuc inh 10µM
Cc1ccccc1CS(=O)(=O)Cc1ccc(C(=O)NCCc2ccc(Cl)cc2)o1	IkB signaling inconclusive, p53ts 39C tox inconclusive (no result: FLuc inh)
O=C(Nc1cccc(Cl)c1)c1ccc2c(=O)n3c(nc2c1)CCCCC3	IkB signaling inconclusive, p53ts 32C tox inconclusive, p53ts 39C tox inconclusive, FLuc inh 12.6µM
CCC(=O)Nc1ccc2c(c1)nc1n2CCSC1	none
COc1cccc(NC(=O)Nc2cccc(-c3cn4cccnc4n3)c2)c1	IkB signaling inconclusive, p53ts 32C tox inconclusive, p53ts 39C tox inconclusive (no result: FLuc inh)
COc1ccc(NC(=O)CCc2c(C)nn(-c3ccc(N4CCCCC4)nn3)c2C)cc1Cl	p53ts 32C tox 16µM, p53ts 39C tox 10µM (no result: FLuc inh)
CN[C@@H](CC(C)C)C(=O)N[C@@H]1C(=O)N[C@H](CC(N)=O)C(=O)N[C@H]2C(=O)N[C@H]3C(=O)N[C@H](C(=O)N[C@H](C(=O)O)c4cc(O)cc(O)c4-c4cc3ccc4O)[C@H](O)c3ccc(c(Cl)c3)Oc3cc2cc(c3O[C@@H]2O[C@@H](CO)[C@@H](O)[C@@H](O)[C@H]2O[C@H]2C[C@](C)(N)[C@H](O)[C@H](C)O2)Oc2ccc(cc2Cl)[C@@H]1O	none (no result: Imprint erasure)
C[N+](C)(C)[C@@H](C1=CCCC1=O)c1ccccc1	none (no result: Imprint erasure)
CC(C)(C)n1ncc2c(=O)n(CC(=O)NCc3ccccc3Cl)cnc21	p53ts 32C tox inconclusive, FLuc inh 25µM
COc1ccc(CCNC(=O)C(=O)NCC(c2ccc3c(c2)OCO3)N2CCOCC2)cc1 (stereo not given)	none (no result: FLuc inh)
O=C(NC1=NCCS1)c1ccc(OCC2CCCO2)cc1 (stereo not given)	p53ts 32C tox inconclusive, p53ts 39C tox inconclusive, FLuc inh 25µM
COc1cccc(-c2cn3nc(C)c(C)nc3n2)c1	IkB signaling inconclusive, p53ts 32C tox inconclusive, p53ts 39C tox inconclusive, FLuc inh 13µM
Cc1cccc(CCNC(=O)c2ccc3c(c2)nc2n3CCOC2)c1	p53ts 32C tox inconclusive, p53ts 39C tox 12.6µM (no result: FLuc inh)
Cc1cccc(CSc2nc3cccnc3n2Cc2ccc(C(=O)NCc3ccco3)cc2)c1	none (no result: Imprint erasure, IkB signaling, p53ts 39C tox, FLuc inh)
CCCCn1c(/N=C/c2ccc(N(C)C)cc2)nc2ccccc21	none (no result: Imprint erasure, IkB signaling, FLuc inh)
COc1ccc2nc(-c3cccc(N)c3)[nH]c2c1	p53ts 32C tox 7.9µM, p53ts 39C tox 16µM (no result: Imprint erasure, IkB signaling, FLuc inh)
Cc1ccc(SCc2nc(-c3ccc(C(=O)Nc4cc(C)ccc4C)cc3)oc2C)cc1	none (no result: FLuc inh)
CCC(C)Sc1oc(-c2ccco2)nc1S(=O)(=O)c1ccc(Cl)cc1 (stereo not given)	none (no result: FLuc inh)
Cc1nc2cc(NCc3nc4ccccc4n3Cc3ccccc3)ccc2n1C	p53ts 32C tox 4µM, p53ts 39C tox 2µM (no result: Imprint erasure, IkB signaling, FLuc inh)
C=CCn1c(/N=C/c2ccc(N(C)C)cc2)nc2ccccc21	FLuc inh 4µM
CC1CCN(C(=O)CSc2c(C(C)C)cnc3c2c(=O)n(C)c(=O)n3C)CC1	none (no result: FLuc inh)
COc1ccc(NC(=O)Nc2nccs2)cc1	p53ts 32C tox inconclusive, p53ts 39C tox inconclusive, FLuc inh 13µM
CCn1c(C)nc2cc(C(=O)OC(C(F)(F)C(F)F)C(F)(F)C(F)F)ccc21	IkB signaling inconclusive, FLuc inh 20µM
Cc1ccc(NC(=O)c2nnn(Cc3ccccc3)c2N)cc1C	none (no result: FLuc inh)
COC(=O)c1ccc(C2C=C(c3ccc(Cl)cc3)Nc3nc4ccccc4n32)cc1 (stereo not given)	IkB signaling inconclusive, p53ts 32C tox 8.9µM, p53ts 39C tox 11µM (no result: FLuc inh)
Cc1[nH]c2ccccc2c1C(c1ccccc1)c1ccc(Cl)s1 (stereo not given)	IkB signaling inconclusive, p53ts 32C tox inconclusive, p53ts 39C tox 13µM (no result: FLuc inh)
